Where “and” joins values, the source holds several entries; their conditions need not be identical. Equal values may be shown once. Results filed as inconclusive are left out. A number with no mark means an inactive call. Calls of active or inactive are those of the source. Calls follow the shape of the dose curve; as a rule, active = well fitted cell-killing curve with a large enough effect; inconclusive = small, poorly fitted or top-dose-only effect; inactive = flat fitted curve, though single readings scatter.
% is scaled to controls: 0 for no effect and ±100 for the full control effect.

The nature of the assay: Cellular viability qHTS for adrenocortical cancer (ACC) cell line SW-13 (AID 1963989). Also: nearly all actives have a fitted effect of over 65% in size.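 As to activity (max response): cells grown in serum-free medium with ITS supplement.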 Conditions: SW-13 ACC cells viability, CellTiter-Glo, 48 h; activity (max response): hits give low values. The text has this:
PI: Naris Nilubol, MD Surgical Oncology Program, National Cancer Institute (NCI) National Institute of Health (NIH), Bethesda, Maryland Adrenocortical cancer (ACC) is a rare malignancy with poor survival outcomes and few treatment options. Currently, mitotane is the only FDA-approved therapy for ACC. Although adjuvant radiation therapy is rarely utilized, it has the potential to improve survival in select cases. Through a quantitative high-throughput drug screen (qHTS), we identified auranofin (AF), a thioredoxin reductase (TXNRD) inhibitor, as a promising candidate drug. This study aims to evaluate whether AF can enhance the efficacy of radiation therapy in the treatment of ACC. Two human ACC cell lines, SW-13 and NCI-H295R, were screened using the National Center for Advancing Translational Sciences (NCATS) Pharmaceutical Collection (NPC) and the Mechanism Interrogation PlatE (MIPE) library (~4,991 compounds). CellTiter-Glo (Cat # G7570, Promega, Madison, WI) was utilized to measure cell viability. Described herein are the results of the corresponding viability assay.
PROTOCOL TABLE (as described by Inglese J, Shamu CE and Guy RK. 2007) SEQUENCE No. (e.g., 1, 2, 3, etc.); […] (e.g., Cells, Incubation, Reagent, etc.); VALUE; DESCRIPTION. 1; Cells; 5 uL; white, solid-bottom, 1536-well tissue-culture treated plates. 2; Time; overnight culture at 37C with 5% CO2. 3; Compounds and control; 23 nL; Kalypsis pin tool (Wako USA) equipped with a 1536-well pin head to transfer to the assay plates. 4; Time; 48 hours; 37C with 5% CO2. 5; Reagent; 4 uL; CellTiter-Glo luminescent substrate mix. 6; Time; 20 min at room temperature. 7; Detection; Luminescence; ViewLux plate reader NOTES (numbers refer to Sequence numbers above) 1. SW13 cells were harvested from a T175 flask and resuspended in ITS-supplemented DMEM serum-free medium at a concentration of 300 000 cells/mL. Then 5 uL of resuspended cells were dispensed into each well of white, solid-bottom, 1536-well tissue-culture-treated plates using a multidrop combi dispenser. The plates were covered with stainless steel gasket lids. 2-3. The plates were cultured overnight at 37C with 5% CO2. Twenty-three nL of compounds (eight selected concentrations from the NPC / MIPE) or positive control (10 mM stock of bortezomib) in DMSO was transferred to each well of the assay plate using a pin tool (Kalypsys, San Diego, CA, USA). The final concentration of the compounds in the 5 uL assay volume ranged from 0.5 nM to 46 uM. 4-6. After 48 hours of incubation at 37C and 5% CO2, 4 uL of CellTilter-Glo luminescent substrate mix (Promega, Madison, WI, USA) was added to each well. Then the plates were incubated for 20 minutes at room temperature. 7. After incubation, luminescence was measured using a ViewLux plate reader (PerkinElmer, Waltham, MA, USA) with a clear filter was used to measure the number of metabolically competent cells. To determine compound activity in the qHTS assay, the titration-response data for each sample was plotted and modeled by a four-parameter logistic fit yielding IC50 and efficacy (maximal response) values. […] REFERENCES: Inglese J, Shamu CE and Guy RK, Reporting data from high throughput screening of small molecule libraries, Nature Chemical Biology, 2007, 3(8): 438-441. doi.org/10.1038/nchembio0807-438.
With `CCCCC(CC)COC(=O)c1ccccc1C(=O)O` (stereo not given), the activity (max response) was 6.28%.
In the case of `NS(=O)(=O)c1cc2c(cc1Cl)NC(CSCc1ccccc1)=NS2(=O)=O`, the activity (max response) was -2.17%.
In the case of `N#Cc1cc2cc(CN3CCC(Nc4ncnc5sc(CC(F)(F)F)cc45)CC3)c(O)cc2n1Cc1cn[nH]c1`, the Potency was 14.1 µM (active).
Regarding `CC(C)CCCC(C)N` (stereo not given), the activity (max response) is 3.28%.
On the same count and under the same terms, the same measure for `O=c1c(-n2ccnn2)c[nH]n1-c1cc(N2CCOCC2)ncn1`: -5.69%; for `CCC1C(=O)OCC1Cc1cncn1C` (stereo not given): 6.41%.
The same measure, in the same setting: as for `O=c1c(O)c(-c2cc(O)c(O)c(O)c2)oc2cc(O)cc(O)c12`, the figure is -0.163%.
As for `COc1cc2c(cc1OC)C(=O)C(CC1CCN(Cc3ccccc3)CC1)C2` (stereo not given), the activity (max response) was -16.2%.
Turning to `CCc1cc2cc(OC)c(OC)cc2c(Cc2ccccc2)n1`, the activity (max response) is -5.12%.
Same read-out and setting: as for `O=C(O)Cc1csc(-c2ccc(Cl)cc2)n1`, the figure is -3.04%.
Turning to `NS(=O)(=O)c1ccc(Cc2c(-c3cccc(-c4ccccc4)c3)nn(-c3nc(C(=O)O)cs3)c2CC2CC2)cc1`, the Potency was 31.6 µM (active).
Take `Cc1cc(O)c2c(O)c3c(O)cccc3cc2c1`: the activity (max response) is -2.49%.
Take `CN1C(=O)N[C@@H](Cc2c[nH]c3c(Cl)cccc23)C1=O`: the activity (max response) was -3.59%.
Regarding `CC[C@]12CCCN3CCc4c(n(c5ccccc45)[C@@](O)(C(=O)OC)C1)[C@@H]32`, the activity (max response) is 1.04%.
Same read-out and setting: the same measure for `c1ccc2[nH]ccc2c1`: 10.5%; for `NC1CCN(c2cccc(Cl)n2)CC1`: 2.41%; for `CCC(C)CNCC(=O)N1CCc2sccc2C1c1cccc(C)n1` (stereo not given): 11.1%.
`CCN(CC)CCCC(C)Nc1c2ccc(Cl)cc2nc2ccc(OC)cc12` (stereo not given): the Potency is 28.2 µM (active).
On to `CC(C)c1noc(N2CCC(COc3ccc(-c4ccc(S(C)(=O)=O)cc4)nc3)CC2)n1`, for which the activity (max response) was -1.34%.
With `COc1ccc2cc(C=O)ccc2c1`, the activity (max response) is 8.85%.
Turning to `COc1ccc(-c2cc(C(O)C3CCCCN3)c3ccccc3n2)cc1` (stereo not given), the Potency was 28.2 µM (active).
Consider `Cc1ccc(NC(=O)Nc2nnc(Sc3ncnc4cc(OCCCN5CCOCC5)ccc34)s2)cc1`, for which the activity (max response) was -9.58%.
The same measure, in the same setting: as for `CCCCNC(=O)NS(=O)(=O)c1ccc(N)cc1`, the figure is 0.545%.
`COc1ncc(-c2ccc3nccc(-c4ccnnc4)c3c2)cc1NS(=O)(=O)c1ccc(F)cc1F`: the Potency was 1.12 µM (active).
Take `Cc1nc2n(c(=O)c1CCN1CCC(c3noc4cc(F)ccc34)CC1)CCC[C@H]2O`: the activity (max response) was 4.14%.
On to `Cc1ccc2c(c1)c1c3n2CCNC3CCC1` (stereo not given), for which the activity (max response) was -5.85%.
For the compound `COc1cc(S(N)(=O)=O)cc(C(=O)O)c1OC`, the activity (max response) was 10.1%.
In the case of `O=C1CCCC2=C1C(c1[nH]ncc1Cl)N=C(Nc1nc3ccccc3o1)N2` (stereo not given), the activity (max response) was -9.4%.
On to `COc1cc2ncn(-c3cc(OCc4ccccc4C(F)(F)F)c(C(N)=O)s3)c2cc1OC`, for which the Potency is 1.26 µM (active).
As to `CCOC(=O)c1c(C)n(C)c2ccc(O)cc12`, the activity (max response) was 5.26% and -18.4%.
In the case of `O=C(N[C@H](CO)[C@H](O)c1ccc([N+](=O)[O-])cc1)C(Cl)Cl`, the activity (max response) is -5.45%.
On the same count and under the same terms, the same measure for `Cn1cc(-c2ccc(F)c(C(F)(F)F)c2)nc1C1CCN(c2ncnc3[nH]ncc23)CC1`: 13.1%.
For `COCCN1CCN(Cc2ccc(-c3n[nH]c4c3C(=O)c3c(NC(=O)NN5CCOCC5)cccc3-4)cc2)CC1`, the Potency is 0.316 µM (active).
For `Cc1cc(-c2ncc(CC(=O)Nc3ccc(-c4cnccn4)cn3)cc2C)ccn1`, the activity (max response) was -24.1%.
For `CN(CC(=O)N(Cc1ccc(C2CCCCC2)cc1)c1ccc(C(=O)O)c(O)c1)S(=O)(=O)c1c(F)c(F)c(F)c(F)c1F`, the activity (max response) is -5.17%.
In the case of `CC(=O)N(CC(O)CO)c1c(I)c(C(=O)NCCO)c(I)c(C(=O)NCC(O)CO)c1I` (stereo not given), the activity (max response) was 7.39%.
Turning to `CCC(C(=O)OCCN1CCOC(c2ccccc2)C1C)c1ccccc1` (stereo not given), the activity (max response) was 3.6%.
Consider `COc1ccnc2c1CCCCC2S(=O)c1nc2ccccc2[nH]1` (stereo not given), for which the activity (max response) was 4.45%.
Regarding `Cc1cc(OI)c(C(C)C)cc1-c1cc(C(C)C)c(OI)cc1C`, the activity (max response) was 11.4%.
As to `O=C(Nc1ccc([N+](=O)[O-])cc1)Nc1ccc([N+](=O)[O-])cc1`, the activity (max response) is 3.91%.

Values taken from PubChem BioAssay (NCATS).
